10 compounds from PubChem BioAssay (NCI) can be followed below.

SMILES strings stand for the structures. About 79,000 compounds went through this panel and 15% of them were active in at least one assay; those are over-represented in the sample as a whole. A number with no mark means an inactive call. The source made the active and inactive calls. Rule as the data show it: active = growth inhibition above about 70%; inactive = the rest. Where a SMILES comes first, the peptide text is derived from it. The star is where a group is joined. Cbz = O=C(OCc1ccccc1)*

A short description of experiment [1]: NCI Yeast Anticancer Drug Screen. Data for the rad50 strain (AID 155).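 Also: 0% = growth of vehicle-only cultures of the same strain.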 Conditions: S. cerevisiae rad50 strain growth inhibition, stronger effect = higher value. In short, it runs like this: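 Vehicle-treated cultures provide the reference for the growth inhibition reported for compound-exposed, repair-deficient yeast.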
A short description of experiment [2]: NCI Yeast Anticancer Drug Screen. Data for the mec2-1 strain (AID 157). Conditions: S. cerevisiae mec2-1 strain, stronger effect = higher value. In short, it runs like this:
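Growth inhibition is read against vehicle-treated controls after compound exposure of the mec2-1 yeast strain, which is defective in DNA damage repair or cell cycle control.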

Experiment [3] is described as follows: NCI Yeast Anticancer Drug Screen. Data for the sgs1 mgt1 strain (AID 161).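 Also: 0% = growth of cultures given vehicle only.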 As to conditions: S. cerevisiae sgs1 mgt1 strain, stronger effect = higher value. In short, it runs like this: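 Yeast cells carrying a defined DNA-repair defect were exposed to test compounds. Growth inhibition was measured relative to vehicle-treated controls.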
The nature of experiment [4]: NCI Yeast Anticancer Drug Screen. Data for the cln2 rad14 strain (AID 165).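 Also: 0% = growth equal to vehicle treated cultures.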 Conditions: S. cerevisiae cln2 rad14 strain, stronger effect = higher value. In short, it runs like this:
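Growth inhibition, relative to vehicle-treated controls, is the read-out. The test organism is a yeast strain with defined genetic alterations, cln2 rad14.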

A short description of experiment [5]: NCI Yeast Anticancer Drug Screen. Data for the bub3 strain (AID 167). As to conditions: S. cerevisiae bub3 mutant strain, stronger effect = higher value. The method in brief: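 Mutant yeast screening strain plus compound; vehicle-treated cultures serve as the 0% inhibition reference.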
Experiment [6] in a line: NCI Yeast Anticancer Drug Screen. Data for the mlh1 rad18 strain (AID 175). Conditions: S. cerevisiae mlh1 rad18 strain growth inhibition, stronger effect = higher value. In short, it runs like this: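 Cells of a genetically altered yeast strain, deficient in DNA damage repair, were treated with compound. Their growth was then compared with that of vehicle-treated cultures to give inhibition.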

Where [7] appears, read: at 5.0 µM (retest, dose inferred, filed as 0.5).
Where [8] appears, read: at 50.0 µM (retest, dose inferred, filed as 5.0).

As to `COC(=O)c1c(C(N)=O)c(C)n(NC(=O)Nc2ccccc2)c1C`, the growth inhibition in experiment [1] (setting [7]) was 25%; in experiment [1] (setting [8]) it was 93% (active); in experiment [1] (at 50.0 µM) it was 96.2% (active); in experiment [2] (setting [7]), 24%; in experiment [2] (setting [8]) it was 95% (active); in experiment [2] (at 50.0 µM) it was 85.1% (active). In addition, the growth inhibition was 41% in experiment [3] (setting [7]); 94% (active) in experiment [3] (setting [8]); 95% (active) in experiment [3] (at 50.0 µM); 32% in experiment [4] (setting [7]); 91% (active) in experiment [4] (setting [8]); 81.4% (active) in experiment [4] (at 50.0 µM). In addition, the growth inhibition was 37% in experiment [5] (setting [7]); 92% (active) in experiment [5] (setting [8]); 86.2% (active) in experiment [5] (at 50.0 µM); 63% in experiment [6] (setting [7]); 95% (active) in experiment [6] (setting [8]); 87.8% (active) in experiment [6] (at 50.0 µM).
With `CCS/C(SC)=C(/c1ccccc1)[P+](c1ccccc1)(c1ccccc1)c1ccccc1`, the growth inhibition is 98% (active) in experiment [1] (setting [7]); 99% (active) in experiment [1] (setting [8]); 90.6% (active) in experiment [1] (at 50.0 µM); 99% (active) in experiment [2] (setting [7]); 100% (active) in experiment [2] (setting [8]); 94.3% (active) in experiment [2] (at 50.0 µM). The growth inhibition is 99% (active) in experiment [3] (setting [7]); 99% (active) in experiment [3] (setting [8]); 91.6% (active) in experiment [3] (at 50.0 µM); 98% (active) in experiment [4] (setting [7]); 99% (active) in experiment [4] (setting [8]); 91.5% (active) in experiment [4] (at 50.0 µM). Besides, the growth inhibition in experiment [5] (setting [7]) was 99% (active); in experiment [5] (setting [8]), 100% (active); in experiment [5] (at 50.0 µM), 91% (active); in experiment [6] (setting [7]), 98% (active); in experiment [6] (setting [8]), 99% (active); in experiment [6] (at 50.0 µM), 91.8% (active).
`O=C(NC(Cc1ccc(O)cc1)C(=O)NC(Cc1ccccc1)C(=O)O)OCc1ccccc1` (stereo not drawn) (Cbz-Tyr-Phe-OH; configuration not given here): the growth inhibition in experiment [1] (setting [7]) is -6%; in experiment [1] (setting [8]) it was -1%; in experiment [1] (at 50.0 µM) it was -17.3%; in experiment [2] (setting [7]) it was 29%; in experiment [2] (setting [8]) it was -1%; in experiment [2] (at 50.0 µM), 5.85%. Also, the growth inhibition in experiment [3] (setting [7]) is -2%; in experiment [3] (setting [8]) it was 0%; in experiment [3] (at 50.0 µM), 34.1%; in experiment [4] (setting [7]), 1%; in experiment [4] (setting [8]) it was 1%; in experiment [4] (at 50.0 µM), -36.5%. Also, the growth inhibition in experiment [5] (setting [7]) is -5%; in experiment [5] (setting [8]), -3%; in experiment [5] (at 50.0 µM) it was -4.3%; in experiment [6] (setting [7]), -2%; in experiment [6] (setting [8]), -1%; in experiment [6] (at 50.0 µM), -0.6%.
`NS(=O)(=O)c1ccc(NC(=O)Cc2nc3ccccc3s2)cc1`: the growth inhibition in experiment [1] (setting [7]) is 36%; in experiment [1] (setting [8]), 99% (active); in experiment [1] (at 50.0 µM), 91% (active); in experiment [2] (setting [7]) it was 40%; in experiment [2] (setting [8]), 99% (active); in experiment [2] (at 50.0 µM), 91% (active). For the same compound, the growth inhibition in experiment [3] (setting [7]) was 54%; in experiment [3] (setting [8]), 100% (active); in experiment [3] (at 50.0 µM), 93.2% (active); in experiment [4] (setting [7]), 31%; in experiment [4] (setting [8]) it was 94% (active); in experiment [4] (at 50.0 µM), 90.7% (active). Further, the growth inhibition is 49% in experiment [5] (setting [7]); 99% (active) in experiment [5] (setting [8]); 92% (active) in experiment [5] (at 50.0 µM); 65% in experiment [6] (setting [7]); 99% (active) in experiment [6] (setting [8]); 91.2% (active) in experiment [6] (at 50.0 µM).
Regarding `COc1cc([C@H]2c3c(cc(OC)c(OC)c3OC)CC3COC(=O)[C@@H]32)cc2c1OCO2` (stereo not given in full), the growth inhibition was 4% in experiment [1] (setting [7]); 37% in experiment [1] (setting [8]); 95.5% (active) in experiment [1] (at 50.0 µM); 2% in experiment [2] (setting [7]); 25% in experiment [2] (setting [8]); 98.8% (active) in experiment [2] (at 50.0 µM). The growth inhibition in experiment [3] (setting [7]) was 9%; in experiment [3] (setting [8]) it was 38%; in experiment [3] (at 50.0 µM), 52.2%; in experiment [4] (setting [7]), 1%; in experiment [4] (setting [8]), 4%; in experiment [4] (at 50.0 µM), 98.5% (active). Besides, the growth inhibition was -2% in experiment [5] (setting [7]); 53% in experiment [5] (setting [8]); 99.3% (active) in experiment [5] (at 50.0 µM); -2% in experiment [6] (setting [7]); 9% in experiment [6] (setting [8]); 97.5% (active) in experiment [6] (at 50.0 µM).
In the case of `O=S(=O)(c1ccccc1)C1CN=NC1c1ccccc1` (stereo not given), the growth inhibition was 4% in experiment [1] (setting [7]); 79% (active) in experiment [1] (setting [8]); 84.2% (active) in experiment [1] (at 50.0 µM); -16% in experiment [2] (setting [7]); 97% (active) in experiment [2] (setting [8]); 97.7% (active) in experiment [2] (at 50.0 µM). In addition, the growth inhibition was -7% in experiment [3] (setting [7]); 98% (active) in experiment [3] (setting [8]); 73.6% (active) in experiment [3] (at 50.0 µM); -2% in experiment [4] (setting [7]); 69% in experiment [4] (setting [8]); 93.5% (active) in experiment [4] (at 50.0 µM). For the same compound, the growth inhibition is 6% in experiment [5] (setting [7]); 98% (active) in experiment [5] (setting [8]); 87.8% (active) in experiment [5] (at 50.0 µM); 30% in experiment [6] (setting [7]); 97% (active) in experiment [6] (setting [8]); 97% (active) in experiment [6] (at 50.0 µM).
Consider `OC(c1cc(-c2ccccc2)nc2cc(Cl)ccc12)C1CCCCN1` (stereo not given), for which the growth inhibition was -2% in experiment [1] (setting [7]); -3% in experiment [1] (setting [8]); 8.7% in experiment [1] (at 50.0 µM); -3% in experiment [2] (setting [7]); 3% in experiment [2] (setting [8]); 26.1% in experiment [2] (at 50.0 µM). Also, the growth inhibition is -1% in experiment [3] (setting [7]); -2% in experiment [3] (setting [8]); 37% in experiment [3] (at 50.0 µM); -5% in experiment [4] (setting [7]); -4% in experiment [4] (setting [8]); 15% in experiment [4] (at 50.0 µM). Also, the growth inhibition in experiment [5] (setting [7]) is -2%; in experiment [5] (setting [8]), -5%; in experiment [5] (at 50.0 µM), 75% (active); in experiment [6] (setting [7]), -2%; in experiment [6] (setting [8]) it was -3%; in experiment [6] (at 50.0 µM) it was 53.6%.
In the case of `CCCCCCCCCCCCCCCC[n+]1ccc(/C=C/c2ccccc2)cc1`, the growth inhibition in experiment [1] (setting [7]) is 75% (active); in experiment [1] (setting [8]), 95% (active); in experiment [1] (at 50.0 µM) it was 98.4% (active); in experiment [2] (setting [7]) it was 100% (active); in experiment [2] (setting [8]), 96% (active); in experiment [2] (at 50.0 µM), 98.8% (active). The growth inhibition was 99% (active) in experiment [3] (setting [7]); 98% (active) in experiment [3] (setting [8]); 98.5% (active) in experiment [3] (at 50.0 µM); 46% in experiment [4] (setting [7]); 94% (active) in experiment [4] (setting [8]); 97.8% (active) in experiment [4] (at 50.0 µM). The growth inhibition in experiment [5] (setting [7]) is 88% (active); in experiment [5] (setting [8]), 97% (active); in experiment [5] (at 50.0 µM), 97.8% (active); in experiment [6] (setting [7]), 99% (active); in experiment [6] (setting [8]) it was 98% (active); in experiment [6] (at 50.0 µM), 97.7% (active).
In the case of `O=C1C=CC(=O)C2C1Cc1ccccc1C2c1ccccc1` (stereo not given), the growth inhibition is 15% in experiment [1] (setting [7]); 97% (active) in experiment [1] (setting [8]); 98.8% (active) in experiment [1] (at 50.0 µM); 26% in experiment [2] (setting [7]); 98% (active) in experiment [2] (setting [8]); 99.3% (active) in experiment [2] (at 50.0 µM). Also, the growth inhibition is 58% in experiment [3] (setting [7]); 98% (active) in experiment [3] (setting [8]); 99% (active) in experiment [3] (at 50.0 µM); 9% in experiment [4] (setting [7]); 92% (active) in experiment [4] (setting [8]); 98.8% (active) in experiment [4] (at 50.0 µM). Further, the growth inhibition in experiment [5] (setting [7]) was 14%; in experiment [5] (setting [8]), 98% (active); in experiment [5] (at 50.0 µM) it was 98.8% (active); in experiment [6] (setting [7]), 23%; in experiment [6] (setting [8]) it was 98% (active); in experiment [6] (at 50.0 µM) it was 98.5% (active).
In the case of `CCN(CC)CCSCCCNc1cc(C)nc2c1ccc1c2ccc2c(NCCCSCCN(CC)CC)cc(C)nc21`, the growth inhibition in experiment [1] (setting [7]) is 5%; in experiment [1] (setting [8]) it was 92% (active); in experiment [1] (at 50.0 µM) it was 97.3% (active); in experiment [2] (setting [7]) it was 3%; in experiment [2] (setting [8]), 70% (active); in experiment [2] (at 50.0 µM), 97.4% (active). Moreover, the growth inhibition in experiment [3] (setting [7]) is -2%; in experiment [3] (setting [8]), 49%; in experiment [3] (at 50.0 µM), 97.8% (active); in experiment [4] (setting [7]), -3%; in experiment [4] (setting [8]) it was 42%; in experiment [4] (at 50.0 µM), 72.5% (active). For the same compound, the growth inhibition is 4% in experiment [5] (setting [7]); 67% in experiment [5] (setting [8]); 94.4% (active) in experiment [5] (at 50.0 µM); 8% in experiment [6] (setting [7]); 94% (active) in experiment [6] (setting [8]); 95.8% (active) in experiment [6] (at 50.0 µM).
